Screens as filed in PubChem.
Rows were chosen to be rich in hits. Some 3.3% of all compounds tested hit in one or more screens of this group.
NS1 function inh: inhibitors of influenza NS1 protein function; Potency, µM (highest dose often 46.1 µM); AID 2326; 270,000 tested, 0.4% active; calls by dose curve; further: actives are rising curves; nearly all actives have a fitted effect of over 50% in size
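S. cerevisiae expressing influenza A NS1, grown in glucose, washed, then diluted 1:100 into pH 6.0 -URA galactose medium with 23 nl compound. Growth recovery read as OD600; NS1-free strain serves as control.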
Sm TGR block: S. mansoni TGR enzyme inhibition. Q962Y6. AID 485364. Potency, µM (titrated, usually from 114 µM), actives largely listed as inhibitors. 360,000 tested, 3% active. purified TGR, DTNB reduction, TNB absorbance 405 nm; further: nearly all actives have a fitted effect of over 60% in size
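TGR 20 nM + NADPH 100 uM (dispensed conc.), cpd preinc 15 min RT; start with NADPH (500 uM addition) then DTNB (15 mM addition). Kinetic TNB absorbance, 405 nm filter. Four-parameter Hill fit across titration.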
TbPYK inhibitor: blocks Trypanosoma brucei pyruvate kinase. Q57TT1. TbPYK enzyme, Kinase-Glo Plus ATP luminescence, 45 min. Potency, µM (doses to about 76.8 µM), hits mostly inhibitors. 410,000 tested, 0.12% active. AID 624173; further: nearly all actives have a fitted effect of over 50% in size
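Glycolytic pyruvate kinase of T. brucei was incubated with substrate, test compound and 130 uM ADP for 45 minutes at room temperature. Luminescent Kinase-Glo Plus signal was measured after 10 minutes.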
SARS PLpro yeast: inhibitors of SARS-CoV papain-like protease in yeast. S. cerevisiae expressing SARS-CoV PLpro, growth rescue. Potency, µM (highest dose often 32.9 µM), most hits filed as activators. 330,000 tested, 0.19% active. AID 485353; calls by dose curve; further: nearly all actives have a fitted effect of over 55% in size
LmPK inh: LmPK (Leishmania mexicana) enzyme inhibition; Q27686; purified LmPK, Kinase-Glo ATP luminescence, 1 h; Potency, µM (doses to about 57.5 µM), usual class: inhibitors; 290,000 tested, 0.37% active
Target sequence (Q27686 whole entry, looked up): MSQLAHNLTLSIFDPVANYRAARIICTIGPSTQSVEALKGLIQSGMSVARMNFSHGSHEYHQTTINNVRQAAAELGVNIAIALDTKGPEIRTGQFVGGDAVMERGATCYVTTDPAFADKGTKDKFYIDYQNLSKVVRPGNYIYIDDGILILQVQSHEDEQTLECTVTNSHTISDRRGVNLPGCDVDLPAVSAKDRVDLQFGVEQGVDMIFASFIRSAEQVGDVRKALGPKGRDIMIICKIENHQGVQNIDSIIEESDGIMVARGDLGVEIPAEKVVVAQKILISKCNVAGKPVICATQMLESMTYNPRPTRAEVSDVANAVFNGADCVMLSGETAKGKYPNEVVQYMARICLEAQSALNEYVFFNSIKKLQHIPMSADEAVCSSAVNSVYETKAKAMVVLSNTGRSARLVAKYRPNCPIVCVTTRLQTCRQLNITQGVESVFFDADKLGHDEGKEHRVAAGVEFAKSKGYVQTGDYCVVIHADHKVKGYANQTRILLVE
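ATP generated from ADP (0.1 mM) and PEP (0.5 mM) by 0.1 nM LmPK over 1 h at room temperature (pH 7.2 imidazole buffer) was detected by coupled luciferase luminescence. Values were normalized to uninhibited and no-enzyme wells.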
RE007 growth inh: less growth of the S. pombe RE007 Vpr strain | AID 651644 | 360,000 tested, 0.21% active | Potency, µM (top dose mostly 92.2 µM), most hits filed as inhibitors | S. pombe RE007 Vpr strain, BacTiter-Glo ATP luminescence, 24 h; active means well fitted falling curve with a large enough effect; inconclusive means small, poorly fitted or top-dose-only effect; inactive means no such curve, though single readings can be large or run the other way; further: nearly all actives have a fitted effect of over 50% in size
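Fission yeast strain RE007, carrying one chromosomally integrated HIV-1 vpr copy, was seeded at OD 0.01 in PMG+AL medium with 23 nL pinned compound. After 24 h at 30 °C and 99% humidity, viability was read by BacTiter-Glo luminescence.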
Large screens that a line does not name were inactive. Unless noted, the call rests on the fitted dose curve; in most records, active means well fitted curve in the direction sought with a large enough effect; inconclusive means small, poorly fitted or top-dose-only effect, or another doubt; inactive means no such curve, though single readings can be large; an effect the other way counts as inactive or inconclusive.

O=C(O)C1(C(=O)O)CCN(S(=O)(=O)c2ccccc2)CC1	none (no result: Sm TGR block, TbPYK inhibitor, SARS PLpro yeast, LmPK inh, RE007 growth inh)
Cc1ccc2nc(-c3cc(N)cc(N)c3)oc2c1	Sm TGR block 50.1µM, LmPK inh inconclusive
C/C(=N\Nc1ccccc1C)c1cccnc1	Sm TGR block 35µM
CCn1cc2nc(SCC(=O)Nc3ccc(C)cc3)n(Cc3ccc(C)cc3)c(=O)c2n1	none (no result: NS1 function inh, SARS PLpro yeast, LmPK inh, RE007 growth inh)
CCCCC1=CC2=C(c3ccco3)C(=O)C(C)(OC(=O)c3ccc(OC)cc3)C(=O)C2=CN1CCN1CCOCC1 (stereo not drawn)	Sm TGR block 45µM
COc1ccc2oc(=O)c(/C(C)=N/Nc3ccccc3)cc2c1	Sm TGR block 44.7µM (no result: NS1 function inh)
COCCn1c(Cc2ccccc2)nnc1SCC(=O)Nc1oc(C)c2c(C)n[nH]c(=O)c12	Sm TGR block 50.1µM (no result: NS1 function inh, LmPK inh)
CN1C(C(=O)NCC2CC2)CC2Cn3c(nc4cc5ccccc5cc43)C21 (stereo not drawn)	none
O[C@@](CCN1CCCC1)(c1ccccc1)C1CCCCC1	none (no result: NS1 function inh, Sm TGR block, SARS PLpro yeast, LmPK inh, RE007 growth inh)
CCCCC1=CC2=C(c3ccco3)C(=O)C(C)(OC(=O)c3ccc(OC)cc3)C(=O)C2=CN1CCCCO (stereo not drawn)	Sm TGR block inconclusive
Oc1ccc(Cc2cc(Cl)cc(Cl)c2O)cc1Cl	none (no result: Sm TGR block, TbPYK inhibitor, SARS PLpro yeast, LmPK inh, RE007 growth inh)
Cc1cc(C)c(NC(=O)c2sc3nc(C)cc(C)c3c2NC(=O)c2ccccc2)c(C)c1	none (no result: NS1 function inh, SARS PLpro yeast, LmPK inh, RE007 growth inh)
COc1ccc(-c2nc(/C=C3\C(C)=Nc4ccccc43)c(O)o2)cc1	Sm TGR block 45µM (no result: NS1 function inh)
COc1ccc(NC(=O)c2ccc(-n3cccn3)c([N+](=O)[O-])c2)cc1	Sm TGR block 39.8µM
Cc1ccc(-c2cc(C(=O)N3CC(C)CC(C)C3)c3ccccc3n2)o1 (stereo not drawn)	Sm TGR block 22.4µM, TbPYK inhibitor inconclusive
COc1ccc(C(=O)NCC(c2cccnc2)N2CCc3ccccc3C2)cc1OC (stereo not drawn)	none (no result: NS1 function inh, SARS PLpro yeast, LmPK inh, RE007 growth inh)
COC(=O)C1=C(C)NC(=S)NC1c1ccc(-c2cc(Cl)ccc2Cl)o1 (stereo not drawn)	Sm TGR block 12.6µM
Cc1ccc(S(=O)(=O)NCc2ccc3c(c2)cc(C)n3C)cc1	NS1 function inh inconclusive
O=C(Nc1cccc(C(=O)OCc2cc(=O)n3c4c(sc3n2)CCCC4)c1)c1cccc(F)c1	none (no result: NS1 function inh, SARS PLpro yeast, LmPK inh, RE007 growth inh)
COc1ccc(CC2=CC(=O)c3ccccc3C2=O)cc1	Sm TGR block 28µM, TbPYK inhibitor inconclusive, RE007 growth inh inconclusive
CCN(CC)CCOC(=O)c1ccc(NC(=O)c2cc3cccc(OC)c3oc2=O)cc1	none (no result: NS1 function inh, SARS PLpro yeast, LmPK inh, RE007 growth inh)
CC(=O)O[C@H]1CC[C@H]2[C@@H]3CCC4=C[C@@H](C5SCCS5)[C@H](OC(C)=O)C[C@]4(C)[C@H]3CC[C@@]12C	none (no result: Sm TGR block, TbPYK inhibitor, SARS PLpro yeast, LmPK inh, RE007 growth inh)
O=C(CCc1nnc(C2CCCCC2)o1)N1CCN(c2ccccc2F)CC1	none
O=C1C2C3C=CC(CC3)C2C(=O)N1c1ccc(Br)cc1[N+](=O)[O-] (stereo not drawn)	none
COc1cccc(CNC(=O)c2cnc(N3CCCC3)nc2C)c1	none (no result: NS1 function inh, SARS PLpro yeast, LmPK inh, RE007 growth inh)
CCOC(=O)CN1C(=O)N[C@@H](c2cccc(C(F)(F)F)c2)[C@H](C(=O)OC)[C@H]1C	none (no result: NS1 function inh, Sm TGR block, TbPYK inhibitor, SARS PLpro yeast, RE007 growth inh)
C/C(=N/O)c1cccc(N2Cc3ccccc3C2)c1	Sm TGR block 22µM
CCOc1ccc(-c2cn3ccccc3n2)cc1	TbPYK inhibitor inconclusive, LmPK inh 12.6µM, RE007 growth inh inconclusive (no result: Sm TGR block)
COc1cc(/C=C2\C(=O)ON=C2c2ccccc2)cc(Br)c1O	Sm TGR block 1.6µM
O=C(CSc1nnc(-c2ccncc2)n1Cc1ccco1)Nc1ccccc1F	Sm TGR block 50µM
CCC(O)(CCN1CCCCC1)c1ccccc1 (stereo not drawn)	none
Cc1ccc(C(=O)NC(=S)NCc2cccnc2)cc1C	Sm TGR block 50.1µM (no result: NS1 function inh)
Cc1ccc(-c2nc3ncccn3c2Nc2ccccc2C)o1	Sm TGR block 40µM (no result: NS1 function inh)
CC#CCN1c2ccccc2[C@]23C[C@@H](C(=O)OC)N(S(=O)(=O)c4ccc([N+](=O)[O-])cc4)C2=NC(C(=O)OC)=C(C(=O)OC)[C@H]13	none (no result: NS1 function inh, Sm TGR block, TbPYK inhibitor, SARS PLpro yeast, RE007 growth inh)
Cc1ccc(-c2nc3ncccn3c2NC2CCCC2)o1	none
Fc1ccc(N/N=C2/CCSc3sccc32)c(F)c1	Sm TGR block 25µM
O=C(Nc1nc2ccccc2[nH]1)c1ccccc1	LmPK inh 15.8µM, RE007 growth inh inconclusive
O=C(CSc1ccc2c(c1)OCCO2)NCc1ccco1	Sm TGR block 20µM
COc1cc(/C=C2\C(=O)ON=C2c2ccccc2)cc(Cl)c1O	Sm TGR block 7.1µM (no result: NS1 function inh)
COc1cccc(NC(=S)NCc2cccnc2)c1	Sm TGR block 44.7µM
Cc1csc2nc(COC(=O)c3ccccc3NC(=O)c3ccc(C(C)(C)C)cc3)cc(=O)n12	none (no result: NS1 function inh, SARS PLpro yeast, LmPK inh, RE007 growth inh)
CCc1ccc(C(=O)c2cnc3ccc(F)cc3c2S(=O)(=O)c2ccccc2)cc1	none (no result: NS1 function inh, SARS PLpro yeast, LmPK inh, RE007 growth inh)
O=C(CCC(=O)OCC(=O)c1ccc(Cl)cc1)Nc1ccc(Oc2ccccc2)cc1	none (no result: NS1 function inh, SARS PLpro yeast, LmPK inh, RE007 growth inh)
Cc1ccc(S(=O)(=O)n2nc(OC(=O)c3ccccc3F)cc2N)cc1	Sm TGR block 16µM
Cc1ccc(CNC(=O)C2CC3Cn4c(nc5cc6ccccc6cc54)C3N2C)o1 (stereo not drawn)	Sm TGR block 45µM
CCOc1ccc(CCNC(=O)c2nn(C)c3c2CSc2ccccc2-3)cc1	none (no result: NS1 function inh, SARS PLpro yeast, LmPK inh, RE007 growth inh)
c1ccc(-n2c(SCc3nc(-c4cccs4)no3)nnc2-c2ccco2)cc1	Sm TGR block 44.7µM
Cc1ccc(S(=O)(=O)c2nc(S(C)(=O)=O)sc2N2CCC(C)CC2)cc1	Sm TGR block 1.78µM
O=S(=O)(c1cccc(C(F)(F)F)c1)N1c2ccccc2-n2cccc2[C@H]1c1cccnc1	none (no result: Sm TGR block, TbPYK inhibitor, SARS PLpro yeast, LmPK inh, RE007 growth inh)
N#Cc1c(Cl)nc(Cl)c2c1CCN(Cc1ccccc1)C2	Sm TGR block 35µM
C=CC1=C2C=C(C3CC3)N(C3CCCC3)C=C2C(=O)C(C)(OC(=O)c2ccco2)C1=O (stereo not drawn)	none (no result: NS1 function inh, Sm TGR block, TbPYK inhibitor, SARS PLpro yeast, RE007 growth inh)
CC(C)(C)CN1CCNC(=O)C1CC(=O)N1CCOc2ccccc2C1 (stereo not drawn)	Sm TGR block 39.8µM
CCn1c2ccccc2c2cc(CN3CCN(Cc4ccc(Cl)cc4)CC3)ccc21	none (no result: NS1 function inh, SARS PLpro yeast, LmPK inh, RE007 growth inh)
CC(C)CCC(=O)OC1CCC2C3CCC4=CC(=O)CC[C@]4(C)C3CC[C@]12C (stereo partly drawn)	none (no result: NS1 function inh, Sm TGR block, SARS PLpro yeast, LmPK inh, RE007 growth inh)
N#CC1=C(N)Oc2n[nH]c(-c3cccs3)c2C1c1ccco1 (stereo not drawn)	NS1 function inh inconclusive, Sm TGR block 32µM
COc1ccc2oc(=O)c(C(=O)N3CCN(C(=O)c4ccco4)CC3)cc2c1	Sm TGR block 39.8µM
O=C(CSc1ccccc1)NCc1ccco1	none
Oc1ccc(N=Cc2ccc(OCc3ccccc3)cc2)cc1	Sm TGR block 3.98µM
CCOC(=O)C1(CCOc2ccccc2)CCN(Cc2cc(OC)c(O)c(OC)c2)CC1	Sm TGR block 40µM
Cn1nnc2cc(C(=O)NCc3ccco3)ccc21	Sm TGR block 39.8µM (no result: SARS PLpro yeast)
COc1cccc(CN2CCNC(=O)C2CC(=O)N(C)CCC2CCOCC2)c1OC (stereo not drawn)	Sm TGR block 25.1µM
CCC(=O)Nc1cc(C)c(NC(=O)c2ccco2)cn1	none
